Screening data: PubChem BioAssay, National Center for Advancing Translational Sciences (NCATS)
Shown is part of a subset that was picked to be rich in hits.
SARS PLpro yeast: qHTS of Yeast-based Assay for SARS-CoV PLP; hit rate 0.19% among 330,000; S. cerevisiae expressing SARS-CoV PLpro, growth rescue; AID 485353, 2010; Potency, µM (titrated, usually from 32.9 µM), without a hit: at the top dose activity, positive = growth rescue, most hits filed as activators; note: potency is the fitted concentration of half-maximal effect; 0% is about no effect; nearly all actives have a fitted effect of over 55% in size
Cycloheximide cs: Cycloheximide Counterscreen for Small Molecule Inhibitors of Shiga Toxin | hit rate 12% among 300,000 | max response, % | cell reporter, cycloheximide protein synthesis inhibition counterscreen; in the data active = max response mostly above about 13%, no sharp cut-off; inactive = mostly below about 14%; note: read at 38.3 µM for the half of the compounds with a filed dose; 0% is about no effect
LmPK inhibitor: qHTS Assay for Inhibitors of Leishmania Mexicana Pyruvate Kinase (LmPK) | Q27686 | purified LmPK, Kinase-Glo ATP luminescence, 1 h | Potency, µM (doses to about 57.5 µM), for inactives: at the top dose activity change, negative = inhibition, actives largely listed as inhibitors | hit rate 0.37% among 290,000 | AID 1721, 2009; active = well fitted curve in the direction sought with a large enough effect; inconclusive = small, poorly fitted or top-dose-only effect, or another doubt; inactive = no such curve, though single readings can be large; an effect the other way counts as inactive or inconclusive; note: potency is the fitted concentration of half-maximal effect; % is set by controls: 0 for no effect and ±100 for the full control effect
Target sequence (Q27686 whole entry, looked up): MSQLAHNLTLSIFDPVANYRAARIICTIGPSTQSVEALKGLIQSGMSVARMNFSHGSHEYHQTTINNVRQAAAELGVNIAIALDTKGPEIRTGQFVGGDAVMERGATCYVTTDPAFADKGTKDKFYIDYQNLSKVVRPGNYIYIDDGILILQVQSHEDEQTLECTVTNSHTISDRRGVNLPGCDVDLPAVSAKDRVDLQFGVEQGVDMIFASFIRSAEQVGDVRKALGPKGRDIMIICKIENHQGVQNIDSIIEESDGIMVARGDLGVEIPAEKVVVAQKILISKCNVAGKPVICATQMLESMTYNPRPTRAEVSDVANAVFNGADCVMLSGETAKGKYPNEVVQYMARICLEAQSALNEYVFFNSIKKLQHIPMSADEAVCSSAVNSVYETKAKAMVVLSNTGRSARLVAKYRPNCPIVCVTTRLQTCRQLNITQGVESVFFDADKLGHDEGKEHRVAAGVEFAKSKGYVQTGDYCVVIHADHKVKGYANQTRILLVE
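In 50 mM imidazole pH 7.2 with 7 mM MgCl2, LmPK (0.1 nM) turned over PEP (0.5 mM) and ADP (0.1 mM) for 1 h at room temperature. Luciferase read-out of ATP.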
NS1 inh: qHTS Assay for Inhibitors of Influenza NS1 Protein Function | hit rate 0.4% among 270,000 | Potency, µM (titrated, usually from 46.1 µM), inactives show at the highest dose activity, positive = more growth | AID 2326, 2010; note: potency is the fitted concentration of half-maximal effect; actives are rising curves; nearly all actives have a fitted effect of over 50% in size
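Recovery from NS1-induced slow growth read by OD600 in budding yeast switched to galactose assay medium (pH 6.0, -URA) at 1:100 dilution. Compound 23 nl per well; the matching strain lacking NS1 serves as control.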
Shiga toxin inh: A qHTS for Small Molecule Inhibitors of Shiga Toxin. Vero cells, Shiga toxin protein synthesis inhibition reporter. inhibition, % at 38.7 µM. hit rate 9.2% among 290,000. AID 2315, 2010; in the data active = inhibition mostly above about 28%, no sharp cut-off; inactive = mostly below about 43%; note: 0% is about no effect
Tb PYK inh: qHTS of Trypanosoma Brucei Inhibitors | pyruvate kinase (Trypanosoma brucei), Q57TT1 | TbPYK enzyme, Kinase-Glo Plus ATP luminescence, 45 min | Potency, µM (series often up to 76.8 µM), for inactives: at the highest dose activity, negative = inhibition, most hits filed as inhibitors | hit rate 0.12% among 410,000 | AID 624173, 2012; active = well fitted curve in the direction sought with a large enough effect; inconclusive = small, poorly fitted or top-dose-only effect, or another doubt; inactive = no such curve, though single readings can be large; an effect the other way counts as inactive or inconclusive; note: potency is the fitted concentration of half-maximal effect; % is set by controls: 0 for no effect and ±100 for the full control effect; nearly all actives have a fitted effect of over 50% in size
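Activity of T. brucei pyruvate kinase was followed by Kinase-Glo Plus luminescence after the enzyme reacted 45 min at room temperature with 130 uM ADP (final) and substrate. Test compounds were added before ADP at multiple concentrations.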
* hit, by the source's call; ? = inconclusive; / = no result given. Unless noted, calls come from the whole dose curve.

SMILES	SARS PLpro yeast	Cycloheximide cs	LmPK inhibitor	NS1 inh	Shiga toxin inh	Tb PYK inh
COc1ccc(OC)c2nc3c(C(=O)NCCN(C)C)cccc3nc12	/	/	/	/	/	-5%
O=C(Nc1ccccc1)Nc1ccc(Br)c(Cl)c1	-18%	42*	1%	-32%	72*	5%
CCCOC1CCCN(C(=O)c2cc(COc3ccc(-n4cncn4)cc3)on2)C1 (configuration not stated)	0%	38*	0%	-10%	63*	3%
CCCCCN=Cc1c(C)[nH]n(-c2nc3ccccc3s2)c1=O	-22%	16*	-11%	-82%	9	5%
Cc1cc(/C=N/NC(=O)c2ccoc2C)cc(C)c1O	/	/	/	/	/	-8%
C/C(=N\NC(=O)c1cc2ccccc2cc1O)c1ccccn1	1%	25*	-25%	-14%	27	-20%
Nc1ccc(C(=O)N/N=C/c2ccccc2)cc1	-7%	41*	-4%	8%	108*	-5%
Cc1ccc2c(c1)c1c(c(=O)n(-c3ccccc3C)c(=O)n1Cc1ccccc1F)n2C	/	/	/	/	/	0%
Cc1cccc(NS(=O)(=O)c2ccc(C)c(NS(=O)(=O)c3cccs3)c2)c1	7%	/	/	/	/	-4%
COc1ccc(NC(=O)C2(C)Cc3c(-c4ccc5c(c4)OCO5)ccnc3O2)cc1OC (configuration not stated)	/	/	/	/	/	-3%
Cc1ccc(-c2csc(Nc3ccc(C(=O)O)cc3)[n+]2Cc2ccccc2)cc1	-1%	5	2%	2%	19	0%
O=C(Nc1nccs1)c1ccc(Br)s1	-8%	54*	0%	-40%	60*	2%
Cc1ccc2[nH]c(=O)c3cc(C(=O)N(C)Cc4ccco4)sc3c2c1	?	23*	18%	-49%	48	0%
CC(C)C(=O)Nc1ccc2nc(SCC(=O)N3CCCC3)sc2c1	/	/	/	/	/	1%
COc1ccc(-c2nc(C#N)c(NCCN(C)C)o2)cc1	/	/	/	?	/	-3%
CCOc1ccccc1NC(=S)N1CCN(c2nc(-c3cccc(OC)c3)cs2)CC1	6%	13	4%	22%	47	3%
Cc1cc(C)c(NC(=O)C2CC3CCC2C3)c(C)c1 (configuration not stated)	-1%	15*	3%	10%	33	1%
CCOC(=O)N1CCN(C(=O)c2cc3cc(Cl)ccc3[nH]2)CC1	-2%	13	4%	-4%	4	2%
Cc1ccc(CN(C(=O)COc2ccc(Cl)c(C)c2)C2CCS(=O)(=O)C2)o1 (configuration not stated)	/	/	/	/	/	3%
Cc1ccccc1-c1nc2cc(NC(=O)Cc3ccc(Cl)cc3)ccc2o1	/	/	/	/	/	-6%
c1ccc(-c2n[nH]c(-c3ccccn3)n2)cc1	-10%	24*	?	-56%	63	-7%
Cc1nn(-c2ccccc2)c(Cl)c1C(=O)OCC(=O)N(C)c1c(N)n(Cc2ccccc2)c(=O)[nH]c1=O	-4%	/	/	/	/	7%
Cc1ccc(NCc2n[nH]c(=S)n2-c2cccc(Cl)c2)cc1	-2%	-3	?	/	2	3.5µM*
O=C(C[C@H]1C[C@H](C(=O)N2CCOCC2)[C@@]2(CCC3CCCC3)c3[nH]c4cc(-c5ccco5)ccc4c3CCN2C1=O)NCc1ccco1	-7%	/	/	/	/	-6%
CNc1nc(N2CCc3ccccc32)ncc1F	-6%	39*	?	-59%	105*	0%
SMILES	SARS PLpro yeast	Cycloheximide cs	LmPK inhibitor	NS1 inh	Shiga toxin inh	Tb PYK inh
O=C(Nc1cccc2ccccc12)c1ccccc1	-1%	42*	3%	6%	96*	0%
CCn1ncc(CN2CCCC(CNC(=O)c3ccc(F)cc3)C2)c1C (configuration not stated)	-3%	-2	-3%	-3%	-3	0%
Cc1ccc(NC(=O)C(C)Sc2nc3c(c(=O)[nH]2)CCCC3)cc1Cl (configuration not stated)	/	/	/	/	/	-4%
CCOc1ccccc1Nc1nnc(-c2cc3cc(OC)ccc3oc2=O)s1	/	/	/	/	/	9%
CCOCCCn1c(SCC(=O)NCc2ccco2)nc2c(sc3ccccc32)c1=O	6%	32*	7%	15%	46	/
Clc1c(CSc2nc3ccccc3o2)nc2sccn12	-16%	30*	-2%	-58%	152*	-2%
Cc1ccc(C)c(NCC(=O)c2ccc(Cl)cc2)c1	-2%	-2	-1%	-10%	11	-1%
CCOC(=O)c1[nH]c(C)c(C(=O)OCCOc2cccc(C)c2)c1C	23%	22*	-2%	-5%	10	-9%
NNC(=O)c1cc(-c2ccccc2)sc1N	-3%	36*	4%	14%	36	-23%
Cc1ccc(NC(=O)C(SCC(=O)O)c2ccccc2)cc1C (configuration not stated)	4%	-2	1%	12%	13	0%
C/C(=N\Nc1cc(N2CCOCC2)ncn1)c1ccccc1	-7%	28*	2%	12%	30*	2%
O=C(Nc1cccc(-c2cn3ccccc3n2)c1)c1cc2ccccc2oc1=O	-5%	59*	-5%	12%	71*	-32%
O=C(NNC1CC(=O)N(c2ccccc2)C1=O)c1ccco1 (configuration not stated)	1%	4	0%	9%	17	-2%
O=C(CS(=O)(=O)Cc1ccccc1)Nc1ccc(Br)cc1F	/	/	/	/	/	-2%
O=[N+]([O-])c1cc(C(F)(F)F)ccc1NCCOc1ccccc1	-4%	48*	-4%	-7%	31*	5%
CCc1sc(C(=O)NCc2ccco2)cc1Br	-12%	19*	2%	-105%	/	18%
O=C(Nc1ccc(Cl)cc1)C1=Cc2ccccc2OC1	-20%	83*	-2%	-14%	68*	-9%
COc1ccc(/C(N)=N/OC(=O)Cc2ccccc2OC)cc1	-7%	39*	1%	-8%	36*	0%
CC(C)c1ccc(C2Sc3ccccc3NC3=C2C(=O)c2ccccc23)cc1 (configuration not stated)	/	/	/	/	/	-4%
Cc1ccc(N2CC(C(=O)Nc3c4c(nn3C(C)(C)C)CS(=O)(=O)C4)CC2=O)cc1 (configuration not stated)	-1%	-1	-3%	2%	-12	4%
O=C(CCC(=O)N1CCN(c2ccccc2F)CC1)c1ccc(F)cc1	-1%	15*	3%	0%	22	2%
COc1ccc(C2=NN(c3ccccc3)C(c3ccc(OC)c(OC)c3)C2)cc1 (configuration not stated)	4%	20*	-1%	?	46*	6%
CCOc1ccc(NC(=S)N(CC)Cc2ccccc2)cc1	8%	32*	2%	/	34	/
O=C(COCc1cc(-c2ccc(F)cc2)on1)Nc1cc(Cl)cc(Cl)c1	/	/	/	/	/	0%
Cc1cccc(NC(=O)c2ccc(F)c(S(=O)(=O)NCc3ccco3)c2)c1	4%	44*	-12%	-13%	84*	-12%
